Sampled rows, rich in hits. Any-hit rate of the full collection: about 18%.
IL1B secr inh = inhibitors of inflammasome signaling (IL-1 beta secretion). THP-1 LPS/ATP IL-1B secretion, AlphaLISA, 16 h; stronger effect = lower value. activity change, % at 57.5 µM. hit rate 4.7% among 360,000. AID 743279; in the data active = activity change below about -50%; inconclusive = mostly about -30% to -49%
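Secreted IL-1B measured by AlphaLISA bead assay after 16 h compound exposure of THP-1 cells; compounds (final up to 57.5 uM) added 1 h before LPS (250 ng/mL) and ATP (1.25 mM) stimulation; lower signal means less secretion.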
CtBP-E1A blk = inhibitors of CtBP/E1A interaction; AlphaScreen GST-E1A/His-CtBP binding, 1536-well; stronger effect = lower value; activity change, % (test concentration not listed); hit rate 0.49% among 340,000; in the data active = activity change below about -65%; inconclusive = mostly about -30% to -63%
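In 5 uL wells, 23 nL compound meets equimolar GST-E1A and His-CtBP (5X stock 125 nM each) for 2 h, 37 °C. Beads (5X, 50 ug/mL) then 1 h, 37 °C, dark.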
TDP1 block = blocks human tyrosyl-DNA phosphodiesterase 1; recombinant TDP1, AlphaScreen DNA substrate cleavage; Potency, µM (top dose mostly 130 µM), without a hit: at the top dose activity change, negative = inhibition, most hits filed as inhibitors; AID 485290; Q9NUW8; hit rate 0.28% among 350,000; also: potency is read from the fitted curve at half-maximal effect; nearly all actives have a fitted effect of over 40% in size
Target sequence (Q9NUW8 whole entry, looked up): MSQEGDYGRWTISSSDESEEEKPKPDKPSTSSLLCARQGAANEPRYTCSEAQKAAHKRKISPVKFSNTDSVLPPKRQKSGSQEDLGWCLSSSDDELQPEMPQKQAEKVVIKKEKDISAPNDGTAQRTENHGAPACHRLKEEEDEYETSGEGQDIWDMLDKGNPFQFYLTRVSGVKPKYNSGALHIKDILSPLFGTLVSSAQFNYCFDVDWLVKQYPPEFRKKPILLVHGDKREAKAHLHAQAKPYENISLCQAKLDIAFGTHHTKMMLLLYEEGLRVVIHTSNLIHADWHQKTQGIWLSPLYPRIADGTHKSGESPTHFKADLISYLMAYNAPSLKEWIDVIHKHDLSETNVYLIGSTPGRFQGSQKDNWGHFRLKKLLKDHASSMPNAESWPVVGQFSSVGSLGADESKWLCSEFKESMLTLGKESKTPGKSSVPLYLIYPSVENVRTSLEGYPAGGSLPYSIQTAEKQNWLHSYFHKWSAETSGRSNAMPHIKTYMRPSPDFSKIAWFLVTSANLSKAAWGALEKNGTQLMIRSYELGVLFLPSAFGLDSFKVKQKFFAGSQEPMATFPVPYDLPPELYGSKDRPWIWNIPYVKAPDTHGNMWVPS
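Recombinant human Tdp1 (E. coli-expressed, 1 nM final) preincubated with compounds 15 min at room temperature, then 5'-biotin/3'-phosphotyrosine-FITC DNA substrate (15 nM final) added for 5 min. AlphaScreen beads (10 ug/ml final) added 10 min; cleavage lowers signal.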
Six1-Eya2 blk = Six1/Eya2 interaction inhibition; AID 651725; hit rate 0.56% among 360,000; activity change, % (no concentration beside the values); AlphaScreen GST-Six1/His-Eya2 binding, biochemical; stronger effect = lower value; in the data active = activity change below about -65%; inconclusive = mostly about -30% to -63%
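AlphaScreen with GST-Six1 and His-Eya2 (5X mix: 250 nM and 500 nM), glutathione donor and nickel acceptor beads; buffer 50 mM Tris pH 8.0, 300 mM NaCl, 1 mM TCEP; 1 h at 37 C in the dark.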
DT40 TDP1 CPT = growth inhibition of DT40 Tdp1-/-;hTDP1 cells with camptothecin (screen for TDP1 inhibitors). Potency, µM (series often up to 46.2 µM), for inactives: at the top dose activity change, negative = growth inhibition, actives largely listed as inhibitors. chicken DT40 Tdp1-/-;hTDP1 cells + 20 nM CPT, ATP luminescence, 48 h. hit rate 12% among 420,000. AID 686979; also: potency is read from the fitted curve at half-maximal effect; nearly all actives have a fitted effect of over 55% in size
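Chicken DT40 Tdp1-/- cells stably complemented with human TDP1 were seeded at 400 cells/well in medium containing 20 nM camptothecin, exposed to pin-transferred compounds, and grown at 37 °C for at least 48 hr. Viability was read as ATP luminescence.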
TDP1 cell noCPT = qHTS for Inhibitors of human tyrosyl-DNA phosphodiesterase 1 (TDP1): qHTS in cells in absence of CPT; DT40 Tdp1-/- hTDP1 cells, no CPT, ATP luminescence, 48 h; AID 686978, 2013; Potency, µM (series often up to 46.2 µM), for the others: top-dose activity change, negative = growth inhibition, actives largely listed as inhibitors; hit rate 15% among 420,000; also: potency is read from the fitted curve at half-maximal effect; nearly all actives have a fitted effect of over 55% in size
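Compound effects on proliferation are scored in DT40 Tdp1-/-;hTDP1 cells in the absence of CPT. ATP levels (CellTiter-Glo luminescence) are recorded after a ≥48 hr, 37 °C incubation.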
Numbers without * were called inactive; [ ] = remark or other dose. Unless noted, calls follow the shape of the dose curve; as a rule, active = well fitted curve in the direction sought with a large enough effect; inconclusive = small, poorly fitted or top-dose-only effect, or another doubt; inactive = no such curve, though single readings can be large; an effect the other way counts as inactive or inconclusive. % is scaled to controls: 0 for no effect and ±100 for the full control effect.

How did CCCn1c(SCC(=O)Nc2nc3ccccc3s2)nc2c1c(=O)n(C)c(=O)n2C do in these assays?
IL1B secr inh: 0.0; CtBP-E1A blk: 0.4; TDP1 block: 4.5%; Six1-Eya2 blk: 9.1; DT40 TDP1 CPT: 23.1µM*; TDP1 cell noCPT: 23.1µM*

What do the screens show for `Cc1ccc(NC(=S)Nc2ccc(F)cc2)c(C)c1`?
IL1B secr inh: -58.8*; CtBP-E1A blk: -7.6; TDP1 block: 5.4%; Six1-Eya2 blk: 3.7; DT40 TDP1 CPT: -11.0%; TDP1 cell noCPT: -23.9%

How did CSc1ccccc1NC(=O)CN(C)Cc1ccc(Br)cc1 do in these assays?
IL1B secr inh: inconclusive; CtBP-E1A blk: 20.3; TDP1 block: -0.6%; Six1-Eya2 blk: 20.2; DT40 TDP1 CPT: -6.3%; TDP1 cell noCPT: inconclusive

Results for CCOc1ccc(C(=O)NCCc2sc(-c3ccc(OC)c(OC)c3)nc2C)cc1 ?
TDP1 block: 2.2%

Results for O=C1CN(CCN2CC(=O)N(Cc3ccccc3)C(=O)C2)CC(=O)N1Cc1ccccc1 ?
IL1B secr inh: 0.0; CtBP-E1A blk: -10.6; Six1-Eya2 blk: -15.4; DT40 TDP1 CPT: 0.9%; TDP1 cell noCPT: inconclusive

What do the screens show for `CCc1ccc(CNC(=O)c2ccc(Cn3c(=O)c4cccn4c4cccnc43)cc2)cc1`?
TDP1 block: 5.1%; DT40 TDP1 CPT: inconclusive; TDP1 cell noCPT: 0.461µM*

Results for c1coc(Cn2c(SCc3nc4ccccc4[nH]3)nnc2-c2cccs2)c1 ?
IL1B secr inh: -18.8; CtBP-E1A blk: 4.6; TDP1 block: 3.8%; Six1-Eya2 blk: -11.7; DT40 TDP1 CPT: -22.7%; TDP1 cell noCPT: -16.0%

Results for OCCNCCCOc1ccc(Cl)cc1Br ?
IL1B secr inh: -10.9; CtBP-E1A blk: -1.2; TDP1 block: 5.9%; Six1-Eya2 blk: -2.8; DT40 TDP1 CPT: inconclusive; TDP1 cell noCPT: 29.1µM*

How did Cc1cc(CNC(=O)c2cc(COc3ccc(F)c(F)c3)on2)nn1C do in these assays?
IL1B secr inh: 7.2; CtBP-E1A blk: 11.6; TDP1 block: 2.5%; Six1-Eya2 blk: -0.2; DT40 TDP1 CPT: 14.6µM*; TDP1 cell noCPT: inconclusive

How did Cc1nn(-c2ccccc2Cl)c(Cl)c1/C=N/Nc1nc2ccccc2s1 do in these assays?
IL1B secr inh: 12.1; CtBP-E1A blk: 5.5; TDP1 block: 8.5%; Six1-Eya2 blk: -10.6; DT40 TDP1 CPT: inconclusive; TDP1 cell noCPT: 11.6µM*

How did CC(C)(C)c1cc(C(=O)O)n(Cc2ccc(Cl)cc2Cl)n1 do in these assays?
IL1B secr inh: 22.7; CtBP-E1A blk: -4.1; TDP1 block: 0.0%; Six1-Eya2 blk: 1.8; DT40 TDP1 CPT: 14.6µM*; TDP1 cell noCPT: -13.1%

How did COc1ccccc1-c1nc(C#N)c(N2CCN(Cc3ccccc3)CC2)o1 do in these assays?
IL1B secr inh: -16.7; CtBP-E1A blk: inconclusive; TDP1 block: -6.7%; Six1-Eya2 blk: inconclusive; DT40 TDP1 CPT: inconclusive; TDP1 cell noCPT: 23.1µM*

How did COc1cccc(-c2nn(-c3ccc(F)cc3)cc2C(=O)NCC2CCCO2)c1 (stereo not drawn) do in these assays?
IL1B secr inh: -8.7; CtBP-E1A blk: 4.0; TDP1 block: 4.2%; Six1-Eya2 blk: -1.7; DT40 TDP1 CPT: 23.1µM*; TDP1 cell noCPT: 23.1µM*

What do the screens show for `CCN1CCN(c2oc(-c3ccc(COc4ccccc4C)o3)nc2C#N)CC1`?
TDP1 block: 12.0%; DT40 TDP1 CPT: inconclusive; TDP1 cell noCPT: inconclusive

What do the screens show for `Cc1[nH]c(=O)[nH]c1CN1CCCCC1`?
TDP1 block: -1.0%

What do the screens show for `CCOc1ccc(C(=O)NCCc2ccccc2)cc1`?
IL1B secr inh: -24.2; CtBP-E1A blk: 3.0; TDP1 block: 3.3%; Six1-Eya2 blk: 2.8; DT40 TDP1 CPT: -26.4%; TDP1 cell noCPT: -2.0%

Results for COCCNc1nc(-c2cc(C)n(CCc3ccc(OC)cc3)c2C)cs1 ?
IL1B secr inh: -15.5; CtBP-E1A blk: -10.4; TDP1 block: 7.4%; Six1-Eya2 blk: -7.6; DT40 TDP1 CPT: 16.4µM*; TDP1 cell noCPT: 18.4µM*

How did COc1ccc(Cc2nnc(NC(=O)C(C)C)s2)cc1 do in these assays?
IL1B secr inh: 7.4; CtBP-E1A blk: -3.7; Six1-Eya2 blk: 6.9; DT40 TDP1 CPT: -0.7%; TDP1 cell noCPT: inconclusive

Results for Cc1cccc(NC(=O)CN2C(=O)S/C(=C\C(=O)Nc3ccc(Cl)cc3)C2=O)c1 ?
IL1B secr inh: -6.2; CtBP-E1A blk: -2.7; TDP1 block: -2.2%; Six1-Eya2 blk: -4.1; DT40 TDP1 CPT: -15.0%; TDP1 cell noCPT: -22.8%

Results for CC(C)C[C@H](NC(=O)[C@@H](O)[C@H](N)Cc1ccccc1)C(=O)O ?
TDP1 block: 7.1%; DT40 TDP1 CPT: -20.3%[92.5 µM]; TDP1 cell noCPT: 22.4µM*

Results for Cc1ccccc1NS(=O)(=O)c1ccc(C(=O)N2CCN(c3ccccn3)CC2)cc1 ?
IL1B secr inh: -3.6; CtBP-E1A blk: -5.2; TDP1 block: 0.6%; Six1-Eya2 blk: 1.3; DT40 TDP1 CPT: inconclusive; TDP1 cell noCPT: 14.6µM*

How did COc1ccc(NC(=O)CCSc2nc(-c3ccc(OC)cc3)cc(C(F)(F)F)n2)cc1 do in these assays?
TDP1 block: 4.2%; DT40 TDP1 CPT: -24.7%; TDP1 cell noCPT: -17.8%

What do the screens show for `COc1ccccc1CNC(=O)CSc1ccc(C(=O)Nc2ccccc2OC)cc1[N+](=O)[O-]`?
IL1B secr inh: 3.6; CtBP-E1A blk: -1.0; TDP1 block: -3.4%; Six1-Eya2 blk: -6.9; DT40 TDP1 CPT: 9.2µM*; TDP1 cell noCPT: 9.2µM*

What do the screens show for `O=C(c1ccco1)N1CCN(S(=O)(=O)c2ccccc2)CC1`?
IL1B secr inh: 16.2; CtBP-E1A blk: 0.0; Six1-Eya2 blk: 0.2; DT40 TDP1 CPT: -5.3%; TDP1 cell noCPT: -1.6%

What do the screens show for `COc1cccc(C(=O)NNC(=O)c2ccccc2)c1`?
IL1B secr inh: 14.0; TDP1 block: 4.0%; Six1-Eya2 blk: 0.2; DT40 TDP1 CPT: -9.1%; TDP1 cell noCPT: 7.4%

From PubChem
